Rows were chosen to be rich in hits. Some 19% of all compounds tested hit in one or more screens of this group.
AMA1-RON2 inh = inhibitors of Plasmodium falciparum AMA1-RON2 interaction; 360,000 compounds, 0.2% hits; AlphaScreen AMA1-biotinylated RON2 peptide binding; AID 720542; Potency, µM (titrated, usually from 58.2 µM), without a hit: at the highest dose activity change, negative = inhibition, hits mostly inhibitors;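 also: potency is read from the fitted curve at half-maximal effect; 0% = vehicle wells and -100% = peptide control; nearly all actives have a fitted effect of over 45% in size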
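AMA1 (3D7) with his tag at 25 nM final met compounds first, then biotinylated RON2 peptide at 25 nM; detection used donor plus acceptor beads, 10 µg/mL apiece, read by AlphaScreen after 30 min at room temperature.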
SARS PLpro yeast = blocks SARS-CoV papain-like protease in a yeast assay. S. cerevisiae expressing SARS-CoV PLpro, growth rescue. Potency, µM (highest dose often 32.9 µM), for the others: at the top dose activity, positive = growth rescue, most hits filed as activators. 330,000 compounds, 0.19% hits. AID 485353; calls by dose curve; also: potency is read from the fitted curve at half-maximal effect; 0% is about no effect; nearly all actives have a fitted effect of over 55% in size
CHX counter = affects cycloheximide protein synthesis inhibition readout, counter-screen; cell reporter, cycloheximide protein synthesis inhibition counterscreen; max response, %; 300,000 compounds, 12% hits; AID 2314; in the data active = max response mostly above about 13%, no sharp cut-off; inactive = mostly below about 14%; also: read at 38.3 µM for the half of the compounds with a filed dose; 0% is about no effect
Pf growth 48h = inhibits P. falciparum growth in the first generation, 48 h | P. falciparum luciferase growth in erythrocytes, 48 h | Potency, µM (titrated, usually from 28.7 µM), inactives show at the highest dose activity change, negative = inhibition, most hits filed as inhibitors | 310,000 compounds, 5.9% hits | AID 504832; also: potency is read from the fitted curve at half-maximal effect; % is scaled to controls: 0 for no effect and ±100 for the full control effect
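Cell-based growth assay: transgenic P. falciparum expressing firefly luciferase, cultured in red cells within RPMI 1640 containing 0.5% w/v Albumax, 24 mM bicarbonate and gentamycin. A drop in luciferase activity indicates inhibition.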
Shiga inhibitor = Shiga toxin inhibition; Vero cells, Shiga toxin protein synthesis inhibition reporter; inhibition, % at 38.7 µM; AID 2315; 290,000 compounds, 9.2% hits; in the data active = inhibition mostly above about 28%, no sharp cut-off; inactive = mostly below about 43%; also: 0% is about no effect
Pf growth 96h = inhibits malaria parasite growth, 96 h; P. falciparum luciferase reporter growth, 96 h; Potency, µM (top dose mostly 28.7 µM), for the others: top-dose activity change, negative = inhibition, usual class: inhibitors; 320,000 compounds, 6.9% hits; also: potency is read from the fitted curve at half-maximal effect; % is scaled to controls: 0 for no effect and ±100 for the full control effect
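Cell-based qHTS: luciferase-tagged P. falciparum in erythrocytes (2% hematocrit, 0.05% parasitemia final) incubated with compounds for 96 hours, 37 C, 5% CO2; luciferase detection reagent then added and luminescence measured.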
* marks the source's active call; other numbers are inactive results; i = inactive; u = inconclusive; x = not tested or not shown; [ ] = remark or other dose. Unless noted, calls follow the shape of the dose curve; as a rule, active = well fitted curve in the direction sought with a large enough effect; inconclusive = small, poorly fitted or top-dose-only effect, or another doubt; inactive = no such curve, though single readings can be large; an effect the other way counts as inactive or inconclusive.

SMILES	AMA1-RON2 inh	SARS PLpro yeast	CHX counter	Pf growth 48h	Shiga inhibitor	Pf growth 96h
CCN(CC)C(=O)c1ccc(COc2ccccc2Cl)o1	-2%	-1%	21*	13%	29	u
Cc1cccc(/C(N)=N/OC(=O)c2cccnc2)c1	12%	0%	33*	3%	103*	2%
CCc1ccc(NC(=O)CSc2nc3nc(C)cc(C)n3n2)cc1	0%	0%	13	8%	-3	u
O=C(Nc1ccccc1N1CCOCC1)c1cnccn1	2%	-10%	-4	u	-17	28%
CCOC(=O)c1c(C)c(C)n(Cc2ccc(OC)c(OC)c2)c1C	-13%	-3%	-5	8.3µM*	-5	u
COc1ccccc1NC(=O)CSC1=NC(=O)C(NC(C)=O)C(=O)N1 (stereo not given)	0%	5%	-5	4%	-26	0.83µM*
CCOc1ccc2nc(SCc3ccccc3C#N)sc2c1	47%	-16%	71*	83%	174*	181%
COc1ccc(CC2SC(=Nc3ccc(F)cc3)NC2=O)cc1 (stereo not given)	1%	0%	-1	2.9µM*	-8	-25%
O=C(c1cc(N2C(=O)C3C4CCC(C4)C3C2=O)ccc1Cl)N1CCN(c2ccccc2F)CC1 (stereo not given)	15%	1%	-7	-9%	-2	u
Cc1ccc(OCCOc2ccc(Cl)cc2Cl)c([N+](=O)[O-])n1	0%	-5%	52*	62%	106*	72%
COC(=O)C/C=C/[C@@H](C)[C@@H](/C=N/O[C@@H](C)c1cn([C@H](CO)Cc2ccccc2)nn1)NS(=O)(=O)c1ccc(C)cc1	x	6%	5	u	-5	12µM*
COc1cccc(/C=N/NC(=O)c2c(-c3ccccc3)noc2C)c1O	82%	-1%	-1	5.9µM*	-8	u
CCOc1ccc(C(=O)NCC(=O)OCc2c(C)noc2C)cc1	15%	-19%	-2	1%	-9	8%
CCN1CCN(CC(=O)c2ccc(C)cc2)CC1	-26%	0%	-3	x	-5	0%
CC1CN(C(=O)c2ccc(COc3ccccc3Cl)o2)CC(C)O1 (stereo not given)	-14%	0%	2	7%	-3	11%
CC(C)(C)c1ccc(C(=O)N2CCC2(C)C(=O)Nc2cccc(C#N)c2)cc1 (stereo not given)	1%	x	x	x	x	x
Cc1cc(N)n(-c2ccc([N+](=O)[O-])cc2)n1	-19%	7%	1	25%	-12	18%
Cc1cc(C)n(CC(O)COc2ccc3ccccc3c2)n1 (stereo not given)	-1%	0%	26*	70%	46*	24%
N#C/C(=C1/CCCCCN1)c1nc2ccccc2[nH]1	-5%	9%	122*	20%	44*	-9%
Cn1cc([N+](=O)[O-])c(C(=O)NCc2cc3ccccc3[nH]2)n1	3%	9%	-3	-4%	16	-11%
Cc1ccc(-c2nnc(N)s2)cc1	8%	-39%	43*	69%	66*	-20%
Cc1ccccc1CN(C)C(=O)[C@H](Cc1ccccc1)NC(=O)c1ccco1	-2%	15%	x	u	x	8.3µM*
OC(COc1ccc2ccccc2c1Cl)CN1CCOCC1 (stereo not given)	23%	3%	37*	133%	105*	15%
CC(C(=O)NC1CCCC1)N(C(=O)c1ccc(-c2ccccc2)[nH]1)c1ccccc1F (stereo not given)	-28%	-16%	-1	13µM*	1	u
CCOC(=O)[C@H]1[C@H]2COc3ccc(C)cc3[C@@H]2N2C(=O)c3cc(Cl)ccc3NC(=O)[C@@]12C	-12%	0%	x	u	x	u
SMILES	AMA1-RON2 inh	SARS PLpro yeast	CHX counter	Pf growth 48h	Shiga inhibitor	Pf growth 96h
Cc1nc2c(=O)n(C)c(=O)nc-2n(C)n1	-23%	-62%	-11	0.33µM*	-3	-9%
Cc1c(O)cnc2nn(-c3ccccc3)c(=N)n12	2%	x	x	x	x	x
CC(C)(C)c1ccc(/C=C2\CCn3c2nc2cc(C(=O)O)ccc2c3=O)cc1	7%	2%	1	x	-7	-14%
COc1cccc(NS(=O)(=O)c2c(C(=O)N3CCCCCC3)c(C)n(C)c2C)c1	-4%	3%	-3	-5%	-15	-17%
CN1/C(=C\C=C2/SC(=S)N(CC(=O)O)C2=O)C(C)(C)c2ccccc21	20µM*	0%	-3	-4%	-7	u
Cc1cccc(NC(=O)c2c([N+](=O)[O-])cnn2C)c1	15%	3%	4	-2%	x	-29%
O=c1[nH]c(C2CCN(S(=O)(=O)Cc3ccccc3)CC2)nc2c1nnn2Cc1cccc(Cl)c1	-14%	0%	-2	u	-9	44%
c1ccc(-c2ccc(-c3nc(-c4ccncc4)no3)cc2)cc1	4%	10%	35*	x	82	-27%
Cc1ccc(CNC(=O)C2CC(c3cc(C(F)(F)F)cc(C(F)(F)F)c3)=NO2)o1 (stereo not given)	18%	0%	-4	22%	17	48%
O=C(NCC(c1cccnc1)N1CCN(c2ccc(F)cc2)CC1)C1CCCCC1 (stereo not given)	-8%	-5%	-3	u	-7	31%
Cc1cc(C)c(O)c(C2(O)C(=O)c3ccccc3C2=O)c1	-8%	0%	-1	u	13	u
COc1ccc(-n2c(N)c(C(=O)NCC3CCCO3)sc2=S)cc1 (stereo not given)	-12%	-10%	-4	-3%	18	x
O=C1NCCNC1(c1c[nH]c2ccccc12)C(F)(F)F (stereo not given)	-1%	0%	-7	x	-20	1µM*
Cc1ccc[n+](CC(=O)c2ccc(-c3ccccc3)cc2)c1	11%	-25%	-1	-28%	-9	u
COc1cc(OC)cc(-c2cc3nc(C)cc(N4CCN(C(=O)c5ccco5)CC4)n3n2)c1	x	-5%	-4	x	-20	1.9µM*
C=CCNC(=O)Nc1ccc2oc(C)nc2c1	-2%	3%	6	34%	15	x
O=C(CSc1ccc(-c2ccccn2)nn1)c1ccccc1	u	u	49*	100%	87*	0%
CCOC(=O)N/N=C/c1ccc(F)cc1	-3%	-2%	39*	59%	70*	63%
CCOC(=O)N1CCC(NC(=O)c2cc3cc4cc(OC)ccc4nc3o2)CC1	7%	-8%	-2	2.9µM*	-5	7.4µM*
COc1cccc(C2N=C(c3ccccc3C)NO2)c1OC (stereo not given)	-7%	-7%	27*	63%	51*	79%
COc1ccc(-n2nc3c(N4CCCC(C(=O)NCc5ccccc5C)C4)nnc(C)c3c2C)cc1 (stereo not given)	x	-3%	x	12µM*	x	2.1µM*
Cc1nc(NS(=O)(=O)c2ccccc2)sc1NC(=O)Nc1ccc(Cl)cc1	40%	-1%	-2	u	-17	0%
